For one assay, the target named is Albumin (Bos taurus) (UniProt P02769). Description: compounds binding labelled BSA control protein – biochemical, small-molecule microarray, Alexa647 label, 635/667 nm fluorescence, artefact control for SMM control protein annotation, profiling panel (AID 1118).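 Note: score merges 667 nm emission intensity and signal-to-noise per printed compound spot.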 The settings on record: BSA-A647 binding, fluorescence 635 nm, higher = more signal.
The nature of assay [1]: probe aXIP binding to arrayed compounds – biochemical, NeuroSMM set, 635/667 nm fluorescence, primary screen (AID 1119).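 Note: probe is the protein aXip251-270 applied at 1 µg/mL to compound-printed slides; binding of probe to printed compounds measured as 667 nm fluorescence plus signal to noise.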 Conditions: small-molecule microarray, higher = more signal, called active from +8 up or from −8 down.
Assay [2] can be described thus: probe aNOTCH3 binding on compound microarray – biochemical, small-molecule microarray, 635/667 nm fluorescence, primary screen (AID 1120).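 Note: probe is a biotin-tagged antibody raised against NOTCH3 rather than NOTCH3 protein; score merges spot fluorescence near 667 nm with spot signal to noise.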 The settings on record: higher = more signal.
Assay [3] is described as follows: probe aNOTCH2 binding on compound microarray – biochemical, small-molecule microarray, 635/667 nm fluorescence, primary screen (AID 1121).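 Note: score merges feature fluorescence read at 667 nm with its signal to noise.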 Conditions: higher = more signal.
The target in assay [4] is Carbonic anhydrase 2 (Homo sapiens) (UniProt P00918). Description: compounds binding carbonic anhydrase 2 – biochemical, small-molecule microarray, Alexa647-labelled CAII, profiling panel (AID 1122). The settings on record: CAII-A647 binding fluorescence, higher = more signal.
The nature of assay [5]: COS7 lysate on small-molecule microarray, probe aHis, 635 nm (AID 1123).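 Note: z-score combines 667nm fluorescence intensity with signal-to-noise per printed compound spot.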 Conditions: COS7 cell lysate, fluorescence, higher = more signal.
Assay [6] can be described thus: probe aLAP1 signal on lysate-treated microarray – cell lysate, small-molecule microarray, COS7 lysate, primary screen (AID 1124).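 Note: lysate comes from COS7 cells expressing LAP1 and is applied at 0.3 µg/mL; score merges spot fluorescence near 667 nm with signal-to-noise over triplicate slides.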 The settings on record: probe aLAP1, fluorescence, higher = more signal.
A further assay concerns Sam68 (KHDRBS1). Description: compounds binding KHDRBS1 protein – biochemical, small-molecule microarray, 635 nm fluorescence, primary screen (AID 1125).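 Note: score merges 667 nm channel intensity with signal to noise over triplicate slides.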 The settings on record: higher = more signal.
Assay [7] relates to Chordin-like protein 2 (CHRDL2). Description: compounds binding chordin-like 2 – biochemical, small-molecule microarray, 635 nm fluorescence, primary screen (AID 1126).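 Note: printed compound slides probed with Chrdl2 protein at 4 µg/mL for 1 h at 4 C; score merges 667 nm emission intensity with signal to noise over three replicate slides.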 The settings on record: fluorescence 635 nm, higher = more signal.
For assay [8], the target named is Concanavalin-A (Canavalia ensiformis) (UniProt P02866). Description: compounds binding concanavalin A lectin – biochemical, small-molecule microarray, Alexa647 label, 635 nm, artefact control for SMM control protein annotation, primary screen (AID 1127).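 Note: z combines 667 nm emission intensity with signal-to-noise across three replicate slides.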 Conditions: ConA-A647 binding fluorescence, higher = more signal.

Each structure is given as a SMILES string. Active and inactive are the calls of the source.

Sequence of Albumin (Bos taurus) (P02769 whole entry, looked up): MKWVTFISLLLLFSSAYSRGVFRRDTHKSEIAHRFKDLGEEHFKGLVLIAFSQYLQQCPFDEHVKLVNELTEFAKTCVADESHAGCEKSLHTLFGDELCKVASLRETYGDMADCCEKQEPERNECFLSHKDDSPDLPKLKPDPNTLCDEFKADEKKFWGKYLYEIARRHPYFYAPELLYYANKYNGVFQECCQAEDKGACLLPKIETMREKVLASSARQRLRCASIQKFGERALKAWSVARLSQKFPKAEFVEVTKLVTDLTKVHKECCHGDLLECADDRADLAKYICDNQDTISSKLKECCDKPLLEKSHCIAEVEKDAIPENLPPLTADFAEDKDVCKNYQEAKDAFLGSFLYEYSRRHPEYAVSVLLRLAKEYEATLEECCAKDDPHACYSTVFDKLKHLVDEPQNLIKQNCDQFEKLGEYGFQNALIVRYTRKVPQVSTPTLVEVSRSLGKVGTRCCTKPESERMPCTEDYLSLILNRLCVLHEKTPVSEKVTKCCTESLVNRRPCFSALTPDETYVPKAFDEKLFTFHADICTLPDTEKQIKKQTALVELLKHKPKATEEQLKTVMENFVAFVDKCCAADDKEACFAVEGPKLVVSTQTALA
Sequence of Concanavalin-A (Canavalia ensiformis) (P02866 whole entry, looked up): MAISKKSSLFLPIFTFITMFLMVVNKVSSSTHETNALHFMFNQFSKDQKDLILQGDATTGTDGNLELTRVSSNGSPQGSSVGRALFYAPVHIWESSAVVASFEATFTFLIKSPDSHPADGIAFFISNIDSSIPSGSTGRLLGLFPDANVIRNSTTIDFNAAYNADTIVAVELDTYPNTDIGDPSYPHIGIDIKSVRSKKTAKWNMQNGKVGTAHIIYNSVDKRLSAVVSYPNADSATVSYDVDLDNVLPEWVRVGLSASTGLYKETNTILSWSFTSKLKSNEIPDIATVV

Take `CCCCC(CC)C(O)C1C=CC2C(=O)N(c3ccccc3)C(=O)C2N1Nc1ccc([N+](=O)[O-])cc1` (stereo not given): the composite z-score in the assay with Albumin (Bos taurus) is 0.985; in assay [2], 0.44; in [3] it was -0.161; in assay [4], 0.652; in assay [5] it was 1.86; in assay [6], 0.914. Further, the composite z-score in the assay on Sam68 (KHDRBS1) was 1.31; in [7], 0.0772; in assay [8] it was 1.18. In [1], the composite Z-score was -0.189 (inactive).

As for `O=C1O[C@@H](c2ccccc2)[C@@H](c2ccccc2)N2[C@@H](c3ccc(O)cc3)[C@]3(C(=O)Nc4ccc(C#CCCO)cc43)[C@@H](C(=O)Nc3nc4ccccc4s3)[C@H]12`, the composite z-score was 0.827 with Albumin (Bos taurus); -0.0265 in assay [2]; -0.115 in [3]; 0.507 in assay [4]; 0.999 in assay [5]; 0.887 in assay [6]. Also, the composite z-score was 1.29 in the assay on Sam68 (KHDRBS1), -0.0623 in [7] and 0.616 in assay [8]. Also, in assay [1], the composite Z-score was -0.0011 (inactive).

Take `COc1ccc(NC(=O)O[C@H]2[C@H](OC(=O)Nc3ccc4c(c3)OCO4)[C@@H](OC(=O)Nc3ccc4c(c3)OCO4)[C@@H](OC)O[C@@H]2CO)cc1`: the composite z-score was 0.837 with Albumin (Bos taurus); 0.121 in [2]; -0.0116 in assay [3]; 0.442 in assay [4]; 2.71 in [5]; 0.714 in [6]. Also, the composite z-score in the assay on Sam68 (KHDRBS1) is 1.29; in assay [7] it was 0.143; in [8] it was 1.11. Also, the composite Z-score in assay [1] is 0.622 (inactive).

Consider `CN1C(=O)C2C=CC(C(O)c3c(F)cccc3Cl)N(Nc3ccccc3)C2C1=O` (stereo not given), for which the composite z-score in the assay with Albumin (Bos taurus) was 0.956; in assay [2] it was 0.291; in [3] it was 0.0177; in assay [4] it was 0.396; in assay [5] it was 2.84; in assay [6], 0.73. Besides, the values for the composite z-score (with Sam68 (KHDRBS1); in assay [7]; in assay [8]) were 0.895, 0.298 and 1.18, respectively. For the same compound, in assay [1], the composite Z-score is -0.263 (inactive).

As for `CC(C)C(O)C1C=CC2C(=O)N(C)C(=O)C2N1Nc1ccccc1` (stereo not given), the composite z-score is 1.04 with Albumin (Bos taurus); 0.585 in [2]; 0.45 in assay [3]; 0.812 in assay [4]; 1.86 in assay [5]; 1.01 in [6]. The composite z-score in the assay on Sam68 (KHDRBS1) was determined as 1.12; in assay [7], 0.164; in assay [8] it was 0.871. Moreover, the composite Z-score in assay [1] is 0.469 (inactive).

As for `C=CCOC(=O)[C@@H]1[C@H]2C(=O)O[C@H](c3ccccc3)[C@H](c3ccccc3)N2[C@H](c2ccc(OCCOC(=O)[C@H]3C[C@H]4C(=O)N[C@@H](CCCCNC(C)=O)C(=O)N4[C@H]3c3cccc(OCCO)c3)cc2)[C@@]12C(=O)Nc1ccc(I)cc12`, the composite z-score in the assay with Albumin (Bos taurus) is -1.29; in assay [2], -0.016; in [3], -0.12; in assay [4], 0.336; in assay [5] it was 1.13; in [6] it was 0.583. The values for the composite z-score (with Sam68 (KHDRBS1); in assay [7]; in [8]) were 1.31, 1.06 and 1.15, respectively. Further, the composite Z-score in [1] was 0.783 (inactive).

For the compound `CCCNC(=O)[C@@]1(c2ccc([N+](=O)[O-])cc2)CC(=O)N(C2CCCCC2)[C@@H]1c1ccc(CO)cc1I`, the composite z-score in the assay with Albumin (Bos taurus) is 0.529; in [2], -0.0328; in assay [3] it was -0.0635; in assay [4], 0.71; in assay [5], 1.73; in assay [6], 0.521. Besides, the composite z-score was 1.25 with Sam68 (KHDRBS1), -0.0452 in [7] and 1.07 in assay [8]. Moreover, the composite Z-score in assay [1] was 0.116 (inactive).

For the compound `COC(=O)[C@@]1(Cc2ccc(OC)cc2)[C@H]2c3cc(C(=O)N(C)C)n(CCc4c[nH]c5ccc(O)cc45)c3C[C@H]2CN1C(=O)c1ccccc1`, the composite z-score worked out at 0.932 with Albumin (Bos taurus); 0.403 in assay [2]; 0.357 in assay [3]; 0.745 in assay [4]; 2.88 in [5]; 1.27 in [6]. For the same compound, the composite z-score with Sam68 (KHDRBS1) was found to be 1.34; in [7], 0.121; in assay [8], 1.17. Moreover, in assay [1], the composite Z-score is 0.258 (inactive).

As to `CO[C@H]1O[C@H](CO)[C@@H](OC(=O)Nc2ccc(Oc3ccccc3)cc2)[C@H](OC(=O)Nc2ccccc2-c2ccccc2)[C@@H]1OC(=O)Nc1ccccc1-c1ccccc1`, the composite z-score with Albumin (Bos taurus) is 0.814; in assay [2] it was 0.182; in assay [3], 0.247; in [4], 0.482; in assay [5], 2.31; in [6], 1.09. For the same compound, the composite z-score in the assay with Sam68 (KHDRBS1) is 1.32; in assay [7], -0.139; in [8] it was 1.14. For the same compound, the composite Z-score in assay [1] is -0.098 (inactive).

With `Cc1ccc(S[C@]2(C(=O)NCC(C)C)CC(=O)N(Cc3ccccc3Cl)[C@@H]2c2ccc(CO)cc2I)cc1`, the composite z-score in the assay with Albumin (Bos taurus) is -0.253; in [2], -0.179; in assay [3], -0.127; in [4], 0.763; in assay [5], 0.363; in assay [6] it was 0.142. Also, the composite z-score with Sam68 (KHDRBS1) is 0.245; in assay [7], -0.332; in [8], -0.395. The composite Z-score in assay [1] was 0.0894 (inactive).

Turning to `C=CCOC(=O)[C@@H]1[C@H]2C(=O)O[C@H](c3ccccc3)[C@H](c3ccccc3)N2[C@H](c2ccc(OCCOC(=O)[C@H]3C[C@H]4C(=O)N[C@@H](CC(C)C)C(=O)N4[C@H]3c3ccc(O)cc3)cc2)[C@@]12C(=O)Nc1ccc(I)cc12`, the composite z-score was -1.13 with Albumin (Bos taurus); 0.154 in assay [2]; -0.153 in assay [3]; 0.609 in [4]; 2.3 in assay [5]; 0.103 in [6]. For the same compound, the composite z-score with Sam68 (KHDRBS1) was 1.31; in [7] it was 0.959; in assay [8] it was 1.22. For the same compound, in [1], the composite Z-score is 0.761 (inactive).

`CC1CC/C=C\[C@H]2OC34C=CCN(C(C)C)C(=O)[C@H]3N(CCCCCO)C(=O)[C@@H]4C2C(=O)O1` (stereo not given in full): the composite z-score with Albumin (Bos taurus) is -1.51; in assay [2], -0.289; in [3] it was -0.153; in [4], 0.939; in [5] it was -0.384; in [6] it was 0.839. The values for the composite z-score (in the assay on Sam68 (KHDRBS1); in [7]; in assay [8]) were -0.925, -1.69 and -0.486, respectively. In addition, the composite Z-score in [1] is -0.362 (inactive).

For the compound `CC(C)(C)OC(=O)CC[C@]1(C(=O)N2CCOCC2)N=C(c2ccc(OCCCO)cc2)O[C@H]1c1ccccc1`, the composite z-score in the assay with Albumin (Bos taurus) was 0.969; in assay [2] it was 0.116; in assay [3] it was -0.17; in [4], 0.834; in assay [5], 2.75; in [6], 0.135. Further, the composite z-score in the assay on Sam68 (KHDRBS1) is 1.02; in assay [7], -0.267; in [8], 0.838. For the same compound, the composite Z-score in assay [1] is -0.131 (inactive).

`CCOC(=O)C[C@H]1[C@H](OC(=O)c2ccccc2-c2ccccc2)[C@@H](NC(=O)CC(C)C)c2cc(OCCCO)ccc2N1C(=O)c1ccc2ccccc2n1`: the composite z-score is 0.641 with Albumin (Bos taurus); -0.0031 in assay [2]; -0.13 in assay [3]; 0.431 in assay [4]; 0.578 in [5]; 0.452 in assay [6]. For the same compound, the composite z-score is 0.569 in the assay on Sam68 (KHDRBS1), 0.224 in assay [7] and 0.629 in assay [8]. Also, the composite Z-score in assay [1] was 0.675 (inactive).

With `O=C1C[C@@](C(=O)NCC(F)(F)F)(c2ccc([N+](=O)[O-])cc2)[C@@H](c2ccc(CO)cc2)N1C1CCCCC1`, the composite z-score in the assay with Albumin (Bos taurus) stood at 0.52; in assay [2], 0.0488; in assay [3], 0.0257; in assay [4], 0.685; in assay [5], 3.17; in assay [6] it was 1.21. Further, the composite z-score in the assay with Sam68 (KHDRBS1) turned out to be 1.29; in assay [7], 0.489; in assay [8], 1.15. For the same compound, in assay [1], the composite Z-score is 0.391 (inactive).

With `COc1ccc(C#Cc2ccc3c(c2)[C@]2(C(=O)N3)[C@H](C(=O)N3CCc4cc(OC)c(OC)cc4C3)[C@H]3C(=O)O[C@H](c4ccccc4)[C@H](c4ccccc4)N3[C@@H]2c2ccc(O)cc2)cc1`, the composite z-score with Albumin (Bos taurus) is 0.845; in [2] it was 0.0562; in [3], 0.0397; in assay [4], 0.432; in [5] it was 1.46; in [6] it was -0.0296. The composite z-score with Sam68 (KHDRBS1) worked out at 1.3; in [7], 0.137; in [8] it was 1.13. For the same compound, the composite Z-score in assay [1] is 1.1 (inactive).

(Values after PubChem BioAssay.)
